HSP90 refold inh – inhibitors of HSP90 luciferase refolding in rabbit reticulocyte lysate; luciferase refolding luminescence, 3 h; inhibition, % at 5.6 µM; actives 0.91% (n = 290,000);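 active = inhibition above the screen-wide mean plus 3 SD, computed separately per campaign, cut at about 16% in these data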;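 also: 0% = DMSO wells and 100% = 60 µM geldanamycin wells; inhibitors lower the luminescence because luciferase stays unfolded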
SENP8 block-1 – inhibitors of human SENP8 protease | purified SENP8, Z-RLRGG-aminoluciferin cleavage, luminescence | Q96LD8 | actives 1.2% (n = 330,000) | inhibition, % at 10 µM; in the data active = inhibition above about 50%
Target sequence (Q96LD8 whole entry, looked up): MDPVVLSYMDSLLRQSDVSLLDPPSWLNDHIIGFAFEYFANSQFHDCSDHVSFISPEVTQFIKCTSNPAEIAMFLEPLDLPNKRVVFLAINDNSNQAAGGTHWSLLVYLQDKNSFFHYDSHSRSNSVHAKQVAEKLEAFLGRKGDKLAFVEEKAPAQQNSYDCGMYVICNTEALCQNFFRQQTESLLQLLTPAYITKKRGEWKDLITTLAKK
SENP7 inh – SENP7 protease inhibition. recombinant SENP7, Z-RLRGG-aminoluciferin luminescence, 40 min. inhibition, % at 5 µM. actives 1.5% (n = 330,000). AID 434973;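 active = inhibition above about 50% at the single test dose, limit read from the data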;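 also: plate controls were DMSO with enzyme for no effect and no enzyme buffer wells for full effect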
Target sequence (Q9BQF6 706-1050 limits assumed): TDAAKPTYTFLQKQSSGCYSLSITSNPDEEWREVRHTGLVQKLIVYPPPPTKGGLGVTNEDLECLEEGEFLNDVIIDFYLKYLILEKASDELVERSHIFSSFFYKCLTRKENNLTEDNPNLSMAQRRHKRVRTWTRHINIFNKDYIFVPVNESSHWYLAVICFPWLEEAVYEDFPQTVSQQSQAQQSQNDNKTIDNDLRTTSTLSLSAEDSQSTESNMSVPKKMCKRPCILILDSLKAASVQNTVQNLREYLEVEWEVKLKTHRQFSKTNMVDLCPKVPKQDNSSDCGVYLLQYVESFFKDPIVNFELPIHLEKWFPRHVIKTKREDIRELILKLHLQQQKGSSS
SENP8 block-2 – inhibitors of human SENP8 protease. recombinant SENP8, Nedd8 substrate fluorescence. inhibition, % at 20 µM. actives 0.64% (n = 360,000). AID 602440; in the data active = inhibition mostly above about 40%, no sharp cut-off; inactive = mostly below about 27%
Platelet DG rel – modulates dense granule release in human platelets; human platelet-rich plasma, SFLLRN dense granule ATP release, luminescence; inhibition, %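 (compounds screened at 7.5 µM in platelet-rich plasma)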; actives 0.22% (n = 300,000); AID 1663;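 active = mean replicate score, as percent of positive control, at or above 50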
SENP6 block – SENP6 protease inhibition. Q9GZR1. Recombinant SENP6 catalytic domain, aminoluciferin luminescence. inhibition, % at 10 µM. actives 1.8% (n = 330,000). AID 2599;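 active = inhibition above about 50% at the single tested dose, limit read from the data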;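 also: plate controls were DMSO wells with enzyme for no effect and DMSO wells lacking enzyme for full effect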
HSP90 inh confirm – HSP90 inhibition, confirmation assay; shares compounds with HSP90 refold inh; rabbit reticulocyte lysate, luciferase refolding luminescence, 3 h; inhibition, % at 5.9 µM; actives 64% (n = 2,300); AID 1846; in the data active = inhibition above about 18%;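 also: 0% = vehicle wells and 100% = reference inhibitor wells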
luciferase ctr – blocks native firefly luciferase in HSP90 counter-screen | shares compounds with HSP90 refold inh | inhibition, % at 5.9 µM | actives 48% (n = 2,300) | purified native firefly luciferase, luminescence | AID 1847;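 active = inhibition above the mean inhibition of all tested sample wells plus 3 SD, cut at about 10% in these data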;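 also: 0% = DMSO with luciferase and 100% = wells lacking luciferase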
Starred values were filed as active, the others as inactive. An excerpt weighted towards active compounds, which were near 2.8% of everything screened.

For COC(=O)c1c[nH]n2c(=O)cc(C)nc12 the results were HSP90 refold inh -1, SENP8 block-1 -4, SENP7 inh 7, SENP8 block-2 2, Platelet DG rel -6 and SENP6 block -3.
For C#CCOCCOCCOCCNc1nc(N2CCN(C(=O)[C@H](Cc3ccc(O)cc3)n3cc([C@@H](N)C(C)CC)nn3)CC2)nc(N2CCN(C(=O)[C@H](CCCCN)n3cc([C@@H](N)CO)nn3)CC2)n1 (stereo partly specified) the results were HSP90 refold inh 21*, SENP8 block-1 3, SENP7 inh -6, SENP8 block-2 21, Platelet DG rel 2, SENP6 block -12, HSP90 inh confirm -2 and luciferase ctr -5.
Cc1ccc(C(=O)CN2C(=O)c3ccccc3S2(=O)=O)cc1 was read as HSP90 refold inh 24*, SENP8 block-1 -4, SENP7 inh 1, SENP8 block-2 7, Platelet DG rel 3, SENP6 block 2, HSP90 inh confirm 57* and luciferase ctr -9.
For Cc1c(C(=O)N2CCN(S(=O)(=O)c3cc(F)ccc3F)CC2)oc2ccccc12 the results were SENP8 block-1 6, SENP7 inh 0, SENP8 block-2 9 and SENP6 block -4.
`CCN(CC)CCN(Cc1cc2cc3c(cc2[nH]c1=O)OCO3)C(=S)NC` gave HSP90 refold inh 29*, SENP8 block-1 6, SENP7 inh -8, SENP8 block-2 -310, Platelet DG rel 9, SENP6 block 23, HSP90 inh confirm -1 and luciferase ctr -4.
For COc1ccccc1NS(=O)(=O)c1ccc(N/N=C/c2ccccc2OCC(=O)O)c([N+](=O)[O-])c1 the results were HSP90 refold inh -4, SENP8 block-1 14, SENP7 inh 5, SENP8 block-2 30, Platelet DG rel -7 and SENP6 block 8.
`COc1cccc(C2Nc3ccccc3NC3=C2C(=O)CC(C)(C)C3)c1` (stereo unspecified) gave HSP90 refold inh 23*, SENP8 block-1 -7, SENP7 inh -2, SENP8 block-2 -281, Platelet DG rel 9, SENP6 block 9, HSP90 inh confirm -1 and luciferase ctr -4.
Screening O=C(CCN1C(=O)/C(=C/c2ccco2)SC1=S)Nc1ccc(C(=O)O)c(O)c1 returned HSP90 refold inh -7, SENP8 block-1 3, SENP7 inh 5, SENP8 block-2 24, Platelet DG rel -5 and SENP6 block -8.
COC(=O)c1ccc(COc2ccc3c(c2)CCC3)o1 was read as HSP90 refold inh 23*, SENP8 block-1 38, SENP7 inh 1, SENP8 block-2 28, Platelet DG rel 8, SENP6 block 20, HSP90 inh confirm 40* and luciferase ctr -16.
Cc1nc(NC(=O)c2ccc(OCC(C)C)cc2)sc1Cc1ccc2c(c1)OCO2 was read as HSP90 refold inh 32*, SENP8 block-1 -2, SENP7 inh 4, SENP8 block-2 -25, Platelet DG rel 13, SENP6 block 14, HSP90 inh confirm 7 and luciferase ctr -6.
For CCOC(=O)C1=C[C@@H](c2ccccc2)N(S(=O)(=O)c2ccc(C)cc2)[C@H]1c1ccc(F)cc1 the results were SENP8 block-2 13.
COCCCN(Cc1cccs1)S(=O)(=O)c1csc(C(N)=O)c1 was read as HSP90 refold inh 1, SENP8 block-1 -1, SENP7 inh 13, SENP8 block-2 7, Platelet DG rel 3 and SENP6 block -6.
CC(C)S(=O)(=O)C1=NSC2=NC(=O)/C(=C\c3ccc(-c4cccc(C(=O)O)c4)o3)C(=N)N21 was read as HSP90 refold inh 27*, SENP8 block-2 -44, HSP90 inh confirm -1 and luciferase ctr -11.
`CCCCOCCCNC(=O)C[C@@H]1C[C@@]2(C(=O)OC)CCCCC=C2N(CCc2ccc(OC)c(OC)c2)C1=O` gave SENP8 block-2 17.
For O=C(Oc1ccc2ccccc2c1)C1CCC1 the results were HSP90 refold inh 37*, SENP8 block-1 -23, SENP7 inh -23, SENP8 block-2 3, Platelet DG rel -5, SENP6 block 0, HSP90 inh confirm -3 and luciferase ctr -16.
CN(C(=O)COC(=O)C1COc2ccccc2O1)c1c(N)n(Cc2ccccc2)c(=O)[nH]c1=O (stereo unspecified) was read as SENP8 block-1 -5, SENP7 inh 3, SENP8 block-2 -1, Platelet DG rel -5 and SENP6 block -3.
For O=C1c2ccccc2C(=O)c2c1ccc1c(=O)n(-c3ccccc3)[nH]c21 the results were HSP90 refold inh -2, SENP8 block-1 3, SENP7 inh 11, SENP8 block-2 26, Platelet DG rel -8 and SENP6 block 14.
`COc1cccc(NC(=O)CN2C(=O)NC(C)(c3ccc(C)cc3)C2=O)c1` (stereo unspecified) gave HSP90 refold inh 6, SENP8 block-1 -3, SENP7 inh 7, SENP8 block-2 -1, Platelet DG rel -2 and SENP6 block 2.
CC(NC(=O)COC(=O)C1CC2CCCC(C1)C2=O)c1ccccc1 (stereo unspecified) was read as SENP8 block-1 12, SENP7 inh 2, SENP8 block-2 11 and SENP6 block 15.
For O=C(COC(=O)Cc1ccccc1F)Nc1ccc(SC(F)F)cc1 the results were HSP90 refold inh 4, SENP8 block-1 -8, SENP7 inh 0, SENP8 block-2 4, Platelet DG rel -4 and SENP6 block -8.
CC(C)CC(=O)Nc1nc2ccc(S(C)(=O)=O)cc2s1 was read as HSP90 refold inh 30*, SENP8 block-1 -9, SENP7 inh -8, SENP8 block-2 14, Platelet DG rel 6, SENP6 block -4, HSP90 inh confirm -1 and luciferase ctr -18.
COc1ccc(-c2csc(NC(=O)c3ccccc3F)n2)cc1 was read as HSP90 refold inh 33*, SENP8 block-1 8, SENP7 inh -1, SENP8 block-2 -8, Platelet DG rel 0, SENP6 block -1, HSP90 inh confirm -11 and luciferase ctr -32.
For Cc1[nH]n(-c2ccccc2)c(=O)c1C(c1ccc(O)c([N+](=O)[O-])c1)c1c(C)[nH]n(-c2ccccc2)c1=O the results were HSP90 refold inh 26*, SENP8 block-1 15, SENP7 inh 40, SENP8 block-2 80*, Platelet DG rel -1, SENP6 block 51*, HSP90 inh confirm -3 and luciferase ctr -3.
`COc1cc(CC(=O)N2c3ccccc3N=C(c3ccccc3)C2C(=O)NCc2ccccc2)cc(OC)c1` (stereo unspecified) gave SENP8 block-2 0.
Screening CC(=N\NC(=O)c1ccccc1)/C(=N/O)C(=O)Nc1ccccc1 returned HSP90 refold inh 73*, SENP8 block-1 4, SENP7 inh 1, SENP8 block-2 8, Platelet DG rel -1, SENP6 block -22, HSP90 inh confirm -1 and luciferase ctr -5.

Screens as filed in PubChem.
